# Data: ChEMBL document CHEMBL3988442, “University of Dundee, Small-Polar-MMV Screening Library” (2021)
# For some assays here: Results with a measured potency or affinity are listed apart.
# What was measured:
# Parameters in all cases: scale not given: direction of the effect not stated beside the values
# [1] = target: Protein translocase subunit SecA (Escherichia coli (strain K12)) (UniProt P10408); test: Assay to Identify E. coli SecA ATPase Inhibitors; format: functional; details: 30 µM
# [2] = target: T1, Ubiquitin-activating enzyme e1, putative (Leishmania donovani (strain BPK282A1)) (UniProt E9BSI1); test: Leishmania donovani Ubiquitin Activating Enzyme (LdE1); format: functional; details: 30 µM
# T1 sequence (whole entry): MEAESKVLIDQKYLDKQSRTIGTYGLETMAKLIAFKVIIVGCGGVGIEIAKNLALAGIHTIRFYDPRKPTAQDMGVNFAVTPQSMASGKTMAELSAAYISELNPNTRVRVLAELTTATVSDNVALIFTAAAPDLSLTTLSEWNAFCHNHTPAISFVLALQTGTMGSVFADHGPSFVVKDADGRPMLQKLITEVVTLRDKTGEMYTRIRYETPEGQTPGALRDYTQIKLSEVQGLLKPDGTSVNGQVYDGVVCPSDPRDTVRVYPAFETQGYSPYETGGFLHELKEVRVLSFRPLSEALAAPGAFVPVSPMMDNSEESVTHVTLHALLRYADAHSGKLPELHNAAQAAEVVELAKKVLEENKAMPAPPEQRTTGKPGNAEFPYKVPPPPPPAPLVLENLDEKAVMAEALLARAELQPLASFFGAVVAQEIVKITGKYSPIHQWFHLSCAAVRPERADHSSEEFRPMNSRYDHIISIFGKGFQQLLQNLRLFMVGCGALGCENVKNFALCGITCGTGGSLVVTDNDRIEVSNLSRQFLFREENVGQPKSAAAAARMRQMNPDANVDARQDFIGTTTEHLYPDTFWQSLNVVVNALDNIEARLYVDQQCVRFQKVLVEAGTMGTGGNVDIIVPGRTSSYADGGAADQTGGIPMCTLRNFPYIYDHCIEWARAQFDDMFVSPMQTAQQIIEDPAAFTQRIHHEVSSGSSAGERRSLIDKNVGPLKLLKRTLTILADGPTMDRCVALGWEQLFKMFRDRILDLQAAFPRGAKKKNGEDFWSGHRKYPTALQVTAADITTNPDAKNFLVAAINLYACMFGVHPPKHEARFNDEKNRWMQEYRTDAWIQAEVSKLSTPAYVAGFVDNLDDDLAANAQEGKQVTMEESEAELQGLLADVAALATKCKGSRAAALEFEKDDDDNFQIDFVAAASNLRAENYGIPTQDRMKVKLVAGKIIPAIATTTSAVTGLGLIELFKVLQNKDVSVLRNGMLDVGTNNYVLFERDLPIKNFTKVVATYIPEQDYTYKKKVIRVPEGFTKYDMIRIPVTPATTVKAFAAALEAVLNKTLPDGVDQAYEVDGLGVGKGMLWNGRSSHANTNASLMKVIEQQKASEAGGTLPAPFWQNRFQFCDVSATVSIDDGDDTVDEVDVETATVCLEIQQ
# [3] = target: AMP-activated protein kinase, AMPK (Homo sapiens) (UniProt P54646+O43741+P54619+Q9UGJ0+Q9Y478+Q13131+Q9UGI9); test: AMP-dependent Kinase enzyme assay. An in vitro enzyme assay that detects ADP turnover that is directly proportional to AMPK activity. This uses naive AMPK that is activated during the assay with MK-8722; format: functional; details: 30 µM
# [4] = target: Sialic acid-binding Ig-like lectin 9 (Homo sapiens) (UniProt Q9Y336); test: Hs-Siglec9 ALPHAscreen SOP 20170721; details: 10 µM
# [5] = test system: Trypanosoma cruzi; test: Trypanosoma cruzi phosphomannomutase and mannose-1-phosphate guanylyltransferase assay; format: functional; details: 10 µM
# [6] = target: T2, Arginase-2, mitochondrial (Homo sapiens) (UniProt P78540); test: in vitro enzyme assay to detect the production of urea directly proportional to the activity of Arginase II; format: functional; details: 33.3 µM; note: in the data most compounds retested in dose-response had high values
# T2 sequence (whole entry): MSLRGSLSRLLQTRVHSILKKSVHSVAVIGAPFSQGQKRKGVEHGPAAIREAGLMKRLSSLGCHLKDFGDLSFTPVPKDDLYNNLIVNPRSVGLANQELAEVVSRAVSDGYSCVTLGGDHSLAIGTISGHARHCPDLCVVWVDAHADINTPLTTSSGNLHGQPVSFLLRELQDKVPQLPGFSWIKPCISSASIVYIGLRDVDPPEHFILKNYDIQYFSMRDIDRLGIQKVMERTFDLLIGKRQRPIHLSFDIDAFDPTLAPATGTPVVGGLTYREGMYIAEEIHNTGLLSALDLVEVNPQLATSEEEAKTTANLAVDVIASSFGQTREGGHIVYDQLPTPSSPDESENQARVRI
# [7] = target: T3, Proteasome subunit beta (Trypanosoma cruzi) (UniProt O96673); test: Trypanosoma cruzi proteasome chymotrypsin-like activity (TcProtChymo) assay.; note: in the data most compounds retested in dose-response had high values; format: functional; details: 9.37 µM
# T3 sequence (whole entry): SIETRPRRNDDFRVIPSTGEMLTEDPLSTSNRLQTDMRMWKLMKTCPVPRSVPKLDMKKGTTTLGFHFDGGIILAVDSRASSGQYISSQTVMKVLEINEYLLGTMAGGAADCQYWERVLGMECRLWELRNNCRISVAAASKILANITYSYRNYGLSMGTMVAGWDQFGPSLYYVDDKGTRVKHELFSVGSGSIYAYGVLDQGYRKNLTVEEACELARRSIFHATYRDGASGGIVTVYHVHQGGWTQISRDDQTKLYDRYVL
# [8] = species on record: Homo sapiens; test: To identify inhibition of the IFN signalling (Jak-Stat) pathway via expression of an eGFP reporter gene under the control of an IFN-stimulated response element (ISRE) containing MxA promoter.; format: functional; details: 30 µM
# [9] = target: T4, Tyrosyl-tRNA synthetase, putative (Trypanosoma cruzi (strain CL Brener)) (UniProt Q4DSP6); test: Trypanosoma cruzi tyrosyl tRNA synthetase (TcYRS) _High Tyrosine SOP; format: functional; details: 30 µM; note: in the data most compounds retested in dose-response had high values
# T4 sequence (whole entry): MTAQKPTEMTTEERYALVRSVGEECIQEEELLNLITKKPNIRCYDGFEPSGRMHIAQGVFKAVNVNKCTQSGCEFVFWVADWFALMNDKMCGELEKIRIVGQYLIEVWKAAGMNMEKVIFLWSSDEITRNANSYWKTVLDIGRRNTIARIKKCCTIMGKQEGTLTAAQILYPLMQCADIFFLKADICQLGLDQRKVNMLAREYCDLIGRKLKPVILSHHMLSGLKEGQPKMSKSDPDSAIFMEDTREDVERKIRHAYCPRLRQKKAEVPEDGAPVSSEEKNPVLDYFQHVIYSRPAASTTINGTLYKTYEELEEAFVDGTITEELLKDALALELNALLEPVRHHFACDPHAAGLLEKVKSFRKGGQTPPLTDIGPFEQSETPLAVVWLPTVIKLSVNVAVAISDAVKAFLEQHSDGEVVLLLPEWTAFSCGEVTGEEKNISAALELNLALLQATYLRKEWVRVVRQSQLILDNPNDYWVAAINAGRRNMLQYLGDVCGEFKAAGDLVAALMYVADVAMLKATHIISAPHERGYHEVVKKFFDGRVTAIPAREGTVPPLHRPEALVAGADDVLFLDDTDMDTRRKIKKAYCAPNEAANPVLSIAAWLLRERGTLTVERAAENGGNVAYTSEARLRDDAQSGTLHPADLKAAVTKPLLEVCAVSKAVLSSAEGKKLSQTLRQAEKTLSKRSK
# [10] = target: T4, Tyrosyl-tRNA synthetase, putative (Trypanosoma cruzi (strain CL Brener)); test: Trypanosoma cruzi tyrosyl tRNA synthetase (TcYRS) SOP; format: functional; details: 30 µM
# [11] = target: Chromo domain-containing protein 1 (Saccharomyces cerevisiae (strain ATCC 204508 / S288c) (Baker's yeast)) (UniProt P32657); test: ScCHD-1 Enzyme Inhibition Assay; format: functional; details: 30 µM; note: in the data most compounds retested in dose-response had high values
# Chromo domain-containing protein 1 (Saccharomyces cerevisiae (strain ATCC 204508 / S288c) (Baker's yeast)), sequence (P32657 whole entry, the tested form may be a part): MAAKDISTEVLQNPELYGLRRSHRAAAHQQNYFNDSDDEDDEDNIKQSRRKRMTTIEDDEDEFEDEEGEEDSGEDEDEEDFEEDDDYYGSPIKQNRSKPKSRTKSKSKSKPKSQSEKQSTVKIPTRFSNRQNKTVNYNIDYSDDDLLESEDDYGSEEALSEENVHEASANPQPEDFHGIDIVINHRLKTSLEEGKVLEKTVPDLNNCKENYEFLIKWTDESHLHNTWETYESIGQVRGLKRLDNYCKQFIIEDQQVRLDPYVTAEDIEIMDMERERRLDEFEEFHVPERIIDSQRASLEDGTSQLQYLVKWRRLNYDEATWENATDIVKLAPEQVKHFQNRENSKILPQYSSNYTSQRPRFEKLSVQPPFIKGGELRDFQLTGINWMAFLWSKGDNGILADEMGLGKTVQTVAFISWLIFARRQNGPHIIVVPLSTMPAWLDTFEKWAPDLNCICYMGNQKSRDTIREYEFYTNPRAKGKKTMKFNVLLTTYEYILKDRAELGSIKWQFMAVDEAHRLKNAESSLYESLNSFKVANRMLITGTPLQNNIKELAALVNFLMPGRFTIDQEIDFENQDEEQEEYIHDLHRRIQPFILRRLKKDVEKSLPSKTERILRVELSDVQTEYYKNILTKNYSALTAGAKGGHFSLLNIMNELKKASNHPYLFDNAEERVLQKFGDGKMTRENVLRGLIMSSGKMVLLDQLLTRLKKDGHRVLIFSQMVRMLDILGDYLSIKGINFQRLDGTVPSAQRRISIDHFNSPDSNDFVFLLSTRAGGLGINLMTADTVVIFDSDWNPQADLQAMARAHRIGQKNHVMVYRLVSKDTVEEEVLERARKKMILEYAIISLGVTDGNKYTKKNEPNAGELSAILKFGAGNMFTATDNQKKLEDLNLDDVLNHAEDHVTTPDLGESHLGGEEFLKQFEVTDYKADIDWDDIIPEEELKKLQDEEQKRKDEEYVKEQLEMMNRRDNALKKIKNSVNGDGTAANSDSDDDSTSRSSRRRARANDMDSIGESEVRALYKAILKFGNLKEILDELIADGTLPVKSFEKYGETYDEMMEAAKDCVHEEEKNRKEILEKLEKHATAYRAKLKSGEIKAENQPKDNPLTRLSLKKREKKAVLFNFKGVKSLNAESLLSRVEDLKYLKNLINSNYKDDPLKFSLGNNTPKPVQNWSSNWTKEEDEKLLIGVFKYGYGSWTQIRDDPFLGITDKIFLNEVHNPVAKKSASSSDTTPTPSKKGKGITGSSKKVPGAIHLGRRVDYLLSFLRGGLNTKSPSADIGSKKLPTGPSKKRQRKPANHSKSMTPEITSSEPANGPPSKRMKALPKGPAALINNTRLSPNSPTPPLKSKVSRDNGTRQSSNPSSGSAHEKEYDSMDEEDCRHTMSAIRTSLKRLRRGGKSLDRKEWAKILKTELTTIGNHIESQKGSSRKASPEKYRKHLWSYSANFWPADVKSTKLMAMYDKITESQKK
# Sialic acid-binding Ig-like lectin 9 (Homo sapiens), sequence (Q9Y336 whole entry): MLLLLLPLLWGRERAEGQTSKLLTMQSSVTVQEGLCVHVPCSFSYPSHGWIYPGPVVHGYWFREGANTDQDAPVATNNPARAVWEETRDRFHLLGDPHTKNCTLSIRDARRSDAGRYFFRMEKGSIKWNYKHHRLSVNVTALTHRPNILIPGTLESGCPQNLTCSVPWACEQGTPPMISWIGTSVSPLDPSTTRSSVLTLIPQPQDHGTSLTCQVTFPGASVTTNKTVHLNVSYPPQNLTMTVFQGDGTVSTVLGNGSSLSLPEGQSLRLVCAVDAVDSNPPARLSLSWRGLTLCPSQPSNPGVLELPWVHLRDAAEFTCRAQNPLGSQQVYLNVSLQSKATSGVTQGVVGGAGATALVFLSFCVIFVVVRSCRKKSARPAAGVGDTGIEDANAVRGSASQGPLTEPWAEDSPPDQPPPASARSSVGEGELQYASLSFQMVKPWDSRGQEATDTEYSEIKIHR
# Protein translocase subunit SecA (Escherichia coli (strain K12)), sequence (P10408 whole entry): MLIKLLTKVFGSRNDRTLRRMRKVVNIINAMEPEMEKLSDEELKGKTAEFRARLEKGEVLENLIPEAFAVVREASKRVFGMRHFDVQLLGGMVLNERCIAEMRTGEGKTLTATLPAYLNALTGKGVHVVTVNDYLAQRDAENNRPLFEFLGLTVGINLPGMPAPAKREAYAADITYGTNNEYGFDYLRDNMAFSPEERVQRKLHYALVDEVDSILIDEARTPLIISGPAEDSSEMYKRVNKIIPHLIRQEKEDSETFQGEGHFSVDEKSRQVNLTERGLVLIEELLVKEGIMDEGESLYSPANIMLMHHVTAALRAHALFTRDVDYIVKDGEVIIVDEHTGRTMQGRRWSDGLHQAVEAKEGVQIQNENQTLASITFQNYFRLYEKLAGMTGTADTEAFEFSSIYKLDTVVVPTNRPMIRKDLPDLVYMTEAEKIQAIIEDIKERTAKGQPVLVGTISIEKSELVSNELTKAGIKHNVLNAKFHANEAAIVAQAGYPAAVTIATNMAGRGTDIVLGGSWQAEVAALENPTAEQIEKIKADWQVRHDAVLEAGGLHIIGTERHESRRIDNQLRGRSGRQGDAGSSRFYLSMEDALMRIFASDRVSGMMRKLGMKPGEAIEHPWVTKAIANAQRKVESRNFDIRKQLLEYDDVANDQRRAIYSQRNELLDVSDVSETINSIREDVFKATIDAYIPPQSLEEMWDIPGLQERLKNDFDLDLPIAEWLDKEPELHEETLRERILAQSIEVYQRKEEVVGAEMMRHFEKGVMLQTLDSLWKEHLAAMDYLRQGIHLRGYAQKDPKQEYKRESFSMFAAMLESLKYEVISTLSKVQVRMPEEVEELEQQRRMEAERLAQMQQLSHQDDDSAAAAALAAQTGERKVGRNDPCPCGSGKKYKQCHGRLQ
Compound,Percent Effect [1],Percent Effect [2],Percent Effect [3],Percent Effect [4],Percent Effect [5],Percent Effect [6],Percent Effect [7],Percent Effect [8],Percent Effect [9],Percent Effect [10],Percent Effect [11]
CC(NC(=O)C1=NN(C)C(=O)CC1)c1ccc(Cl)cc1Cl (stereo not given),-2.53%,16.4%,8.07%,9.9%,2.74%,8.64%,11.9%,16.3%,2.15%,20%,-7.04%
CCOC(CC)C(=O)NCc1ccnc(Oc2ccc(F)cc2)c1 (stereo not given),-0.936%,-2.7%,-2.91%,0.458%,-3.28%,4.29%,11%,9.46%,7.94%,12.2%,-1.51%
COc1ncccc1C(=O)N1CC[C@H]2C[C@@H](C)O[C@@H]2C1,-0.702%,17.3%,0.286%,-4.21%,-0.589%,-6.51%,15.5%,-1.15%,3.17%,10.3%,-9.15%
CC1Cc2ccccc2N1Cc1occc1C(=O)OCC(N)=O (stereo not given),-4.31%,11%,7.16%,10.7%,4.56%,-3.99%,5.91%,17%,8.33%,13.6%,-3.53%
COC(=O)c1ccc2ccn(CC3CCCO3)c(=O)c2c1 (stereo not given),-0.0971%,5.48%,-14.6%,5.25%,0.979%,12.3%,16.3%,6.29%,4.3%,10%,78.9%
CCS(=O)(=O)Nc1ccc(C(=O)NCCCN2CCCC2)cc1,-2.09%,13.2%,2.99%,-3.93%,-3.8%,0%,19.1%,-9%,4.25%,7.79%,-4.55%
Cn1cccc1CCC(=O)N1CCC2(CC1)c1ccccc1CC2O (stereo not given),0.249%,13%,-1.66%,10.8%,4.23%,-38.6%,20.6%,21.3%,11.8%,16.1%,5.42%
Cc1ccc(CN2CCC[C@]3(C(=O)O)CN(c4ncccn4)C[C@@H]3C2)o1,-3.35%,5.33%,-3.88%,3.31%,0.579%,-39.6%,3.59%,-0.723%,5.21%,-15%,-7.67%
CCOc1nnc(CNC2CCCN(c3ccc(C)nn3)C2)s1 (stereo not given),-2.75%,13.5%,-13.2%,-9.51%,6.89%,-8.02%,15.1%,18.7%,5.42%,23.5%,-2.87%
CNC(=O)C1CCN(C(=O)c2ccn(-c3ccc(F)cc3)n2)CC1,-3.93%,16.2%,1.73%,1.5%,-1.21%,2.77%,7.54%,8.4%,10.9%,23.2%,-0.908%
